# From PubChem BioAssay (NCATS)
# Where “and” joins values, the source holds several entries; their conditions need not be identical. Equal entries are not always repeated. Calls of active or inactive are those of the source. Calls come from the whole dose curve; as a rule, active = well fitted activation curve with a large enough effect; inconclusive = small, poorly fitted or top-dose-only effect; inactive = no such curve, though single readings can be large or run the other way.
# Target: Cytochrome P450 3A4 (Homo sapiens) (UniProt P08684)
# Sequence (P08684 whole entry, looked up): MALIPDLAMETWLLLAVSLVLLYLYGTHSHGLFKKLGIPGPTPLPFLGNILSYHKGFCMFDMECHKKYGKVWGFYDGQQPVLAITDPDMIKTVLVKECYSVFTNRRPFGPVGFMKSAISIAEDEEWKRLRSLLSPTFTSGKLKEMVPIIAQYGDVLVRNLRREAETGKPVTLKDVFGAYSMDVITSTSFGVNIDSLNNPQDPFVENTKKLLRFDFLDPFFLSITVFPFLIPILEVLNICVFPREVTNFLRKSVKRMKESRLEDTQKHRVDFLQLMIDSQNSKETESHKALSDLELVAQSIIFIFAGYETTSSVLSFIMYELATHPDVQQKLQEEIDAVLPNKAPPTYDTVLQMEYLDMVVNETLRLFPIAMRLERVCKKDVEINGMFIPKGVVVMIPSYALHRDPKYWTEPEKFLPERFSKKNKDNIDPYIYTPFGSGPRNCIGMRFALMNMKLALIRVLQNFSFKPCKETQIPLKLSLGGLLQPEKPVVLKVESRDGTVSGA
# Experiment: qHTS Assay for Activators of Cytochrome P450 3A4 (AID 885); note: nearly all actives have a fitted effect of over 65% in size
# Conditions: recombinant CYP3A4, Luciferin-PPXE luminescence, 60 min; series mostly up to 57.1 µM
# Summary of the method: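 Quantitative HTS format: compounds preincubated with 20nM human CYP3A4 and Luciferin-PPXE substrate at KM, reaction started by NADPH regeneration, stopped after 60 min, luciferase luminescence read 20 min later.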
row,SMILES,"activity change, positive = activation"
1,C=CCOC(=O)C(C(C)=O)C(NC(=O)OC)c1cccs1 (configuration not stated),-101% [at 11.4 µM] (inactive)
2,CCCCOC(OCCCC)[C@H](O)CSc1ccc2ccccc2c1,-60.8% [at 11.4 µM] (inactive)
3,CCCCCCC#CC1C=CC(OC(=O)OCC)C(COC(=O)OCC)O1 (configuration not stated),-78% [at 11.4 µM] (inactive)
4,CC12C=C(/C=C/c3ccc(Br)cc3)C(C)(C1)C(c1ccc(Br)cc1)CC2=O (configuration not stated),-72.7% [at 11.4 µM] (inactive)
5,COC(=O)N(/C=C/c1ccc(OC)cc1)CCc1ccc(OC)c(OC)c1,-93.3% [at 11.4 µM] (inactive)
6,CCCCCCC(=O)Cc1cc(OC)c(OC)cc1/C=C(/C(C)=O)C(=O)OC,-68.2% [at 11.4 µM] (inactive)
7,CC(=O)OCC1OC(C#CCCCc2ccccc2)C=CC1OC(C)=O (configuration not stated),-71.4% [at 11.4 µM] (inactive) and -59.5% [at 11.4 µM] (inactive)
8,COc1ccc(/C=C/N(CCc2ccc(OC)c(OC)c2)C(C)=O)cc1,-88.6% [at 11.4 µM] (inactive)
9,COC(=O)NC(/C(C(=O)OC)=C(\C)NCc1ccccc1)c1ccc(F)cc1 (configuration not stated),-71.8% [at 11.4 µM] (inactive)
10,Cc1cc(C)cc(C#CC2C=CC(Oc3ccc(C4CCCC4)cc3)C(CO)O2)c1 (configuration not stated),-81.6% [at 11.4 µM] (inactive)
11,COC(=O)C1=C(C)N(Cc2ccccc2)C2=C(C(=O)c3ccccc3)C(c3ccccc3)[C@@](O)(C(=O)OC)C(=O)N2C1c1ccccc1 (some centres not stated),-54.4% [at 11.4 µM] (inactive)
12,C=CCOC(=O)/C=C/NC(=O)/C=C/C=C/CCCCCCCC(C)O (configuration not stated),-72.9% [at 11.4 µM] (inactive) and -68.1% [at 11.4 µM] (inactive)
13,C=CCC1C=CC(Oc2ccc(OC)cc2)C(CO)O1 (configuration not stated),-64.8% [at 11.4 µM] (inactive)
14,COC(=O)C/C=C\[C@@H](C)[C@@H](/C=N\OC[C@@H]1O[C@H](c2ccccc2)C=C[C@@H]1Oc1ccc(OC)cc1)NS(=O)(=O)c1ccc(C)cc1,-96.1% [at 11.4 µM] (inactive)
15,COc1ccc(/C=C/N(CCc2ccc(OC)c(OC)c2)C(=O)c2ccccn2)cc1,-97.7% [at 11.4 µM] (inactive)
16,C=C(C)C(O)/C=C/c1ccc(Br)cc1 (configuration not stated),-65.3% [at 11.4 µM] (inactive)
17,COC(=O)C1=C(C)N(Cc2ccccc2)C2=C3C(=O)N(C)C(=O)C3[C@@](O)(C(=O)OC)C(=O)N2C1c1ccccc1 (some centres not stated),-32.3% [at 11.4 µM] (inactive)
18,COC(=O)C1=C(C)N(Cc2ccccc2)C2=C3C(=O)OCCC3[C@@](O)(C(=O)OC)C(=O)N2C1c1ccccc1 (some centres not stated),-61.3% [at 11.4 µM] (inactive)
19,COC(=O)[C@@H]1CC[C@H](C)[C@@H](c2ccc(C)cc2)N1C(=O)c1ccc(/C=N\O[C@@H](C)c2cn([C@H](CO)Cc3ccccc3)nn2)cc1,-62.7% [at 11.4 µM] (inactive) and -101% [at 11.4 µM] (inactive)
20,CC1CCC2C(=O)OC(COc3ccc(C(C)(C)C)cc3)CN2C1c1ccc(Br)cc1 (configuration not stated),-42.1% [at 11.4 µM] (inactive) and -33.2% [at 11.4 µM] (inactive)
21,C=COCC1CN2C(CCC(C)C2c2ccc(Br)cc2)C(=O)O1 (configuration not stated),-65.3% [at 11.4 µM] (inactive) and -87.4% [at 11.4 µM] (inactive)
22,CC12C=C(/C=C/C=C/c3ccccc3)C(C)(C1)C(/C=C/c1ccccc1)CC2=O (configuration not stated),-62.5% [at 11.4 µM] (inactive)
23,Cc1ccc(S(=O)(=O)N[C@@H](CCc2ccccc2)CC(=O)C(C)(C)C)cc1,-96.1% [at 11.4 µM] (inactive)
24,CCOC(=O)OCC1OC(C#Cc2ccccc2)C=CC1Oc1cccc(N(C)C)c1 (configuration not stated),-91.5% [at 11.4 µM] (inactive)
25,COc1ccc(O[C@H]2C=C[C@@H](c3ccccc3)O[C@H]2COC(=O)CC/C(C)=N/OCC[C@@H]2C=C[C@H](OC(C)=O)[C@H](COC(C)=O)O2)cc1,-91.8% [at 11.4 µM] (inactive)
26,COc1ccc(OC2C=CC(c3ccccc3)OC2CO)c(C(C)(C)C)c1 (configuration not stated),-79.5% [at 11.4 µM] (inactive)
27,CC1CCC2C(=O)N3C(CCC(C)[C@@H]3c3cccc(N4CCOCC4)c3)C(=O)N2C1c1cccc(N2CCOCC2)c1 (some centres not stated),-62.4% [at 11.4 µM] (inactive)
